From PubChem BioAssay AID485346 (Sanford-Burnham Center for Chemical Genomics, 2010) come the findings set out here.

Structures are written as SMILES. Out of some 330,000 compounds screened, about 10,000 (3%) were called active.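 Rule for the calls: active = inhibition of at least 50% at 8 µM in the primary screen; inactive = the rest.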 Shown is part of a subset that was picked to be rich in actives.

The target of this test is Protein Mdm4 (Homo sapiens) + E3 ubiquitin-protein ligase Mdm2 (Homo sapiens) (UniProt O15151+Q00987). As to the kind of experiment: disruptors of Mdm2/MdmX RING complex – cell-based, luminescence, split luciferase, SaOS-2, uHTS, primary screen (AID 485346). As to conditions: SaOS-2 split-luciferase Mdm2/MdmX complementation, at 8 µM, hits give high values.
Protein Mdm4 (Homo sapiens) + E3 ubiquitin-protein ligase Mdm2 (Homo sapiens), sequence (O15151 whole entry, looked up): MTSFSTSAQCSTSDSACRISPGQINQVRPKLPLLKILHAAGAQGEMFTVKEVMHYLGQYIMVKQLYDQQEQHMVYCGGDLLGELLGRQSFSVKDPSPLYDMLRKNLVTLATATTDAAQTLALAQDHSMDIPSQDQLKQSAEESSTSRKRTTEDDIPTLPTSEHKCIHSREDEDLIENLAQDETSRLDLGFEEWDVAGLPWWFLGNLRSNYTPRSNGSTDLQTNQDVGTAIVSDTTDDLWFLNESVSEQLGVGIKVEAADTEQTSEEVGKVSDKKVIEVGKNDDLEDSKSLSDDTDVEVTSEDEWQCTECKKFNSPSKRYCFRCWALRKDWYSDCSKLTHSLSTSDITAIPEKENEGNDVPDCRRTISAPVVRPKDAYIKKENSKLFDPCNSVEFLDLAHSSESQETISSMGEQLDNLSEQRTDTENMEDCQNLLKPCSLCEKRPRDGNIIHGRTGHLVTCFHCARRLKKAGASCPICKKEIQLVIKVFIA
Protein Mdm4 (Homo sapiens) + E3 ubiquitin-protein ligase Mdm2 (Homo sapiens), sequence (Q00987 whole entry, looked up): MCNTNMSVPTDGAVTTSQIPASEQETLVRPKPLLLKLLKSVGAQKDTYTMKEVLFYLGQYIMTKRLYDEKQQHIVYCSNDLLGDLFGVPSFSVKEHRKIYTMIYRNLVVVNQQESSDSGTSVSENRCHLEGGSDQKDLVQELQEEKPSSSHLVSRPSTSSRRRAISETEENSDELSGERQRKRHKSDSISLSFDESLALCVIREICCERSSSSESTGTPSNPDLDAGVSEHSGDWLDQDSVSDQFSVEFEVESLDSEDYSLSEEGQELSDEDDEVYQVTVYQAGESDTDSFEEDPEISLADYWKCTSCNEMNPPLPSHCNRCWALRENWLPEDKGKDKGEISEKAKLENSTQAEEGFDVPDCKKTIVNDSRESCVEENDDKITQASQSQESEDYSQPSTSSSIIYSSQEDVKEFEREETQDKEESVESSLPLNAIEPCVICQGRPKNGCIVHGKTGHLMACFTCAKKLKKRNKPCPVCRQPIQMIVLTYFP
By inhibition is commonly meant the drop in the measured response relative to a control, in per cent. Turning to `CC1=NN(c2cccc(Cl)c2)C(=O)C12CC(C)=C(C)CS2` (centres undefined), the inhibition was 6.51% (inactive).

On to `O=C(c1ccc(Cl)cc1)N1N=C(c2ccccn2)CC1(O)C(F)(F)F` (centres undefined), for which the inhibition was 53% (active).

For `CC1CCCN(C(=O)CN2C(=O)c3ccccc3S2(=O)=O)C1` (centres undefined), the inhibition was 3.88% (inactive).

For the compound `COc1cc(OC)cc(C(=O)NC(=S)N2CCN(c3ccc(C(F)(F)F)cc3[N+](=O)[O-])CC2)c1`, the inhibition was 17.3% (inactive).

For `CCOC(=O)/C(=N\Nc1ccccc1[N+](=O)[O-])c1csc(Nc2ccccc2)n1`, the inhibition was 23.4% (inactive).

Consider `Cc1cccc(NC(=O)NC(=S)NC(=O)c2ccccc2)c1`, for which the inhibition is -38.5% (inactive).

As to `O=C(NC1CCCC1)C1CCN(C(=O)Nc2cccc(Cl)c2)CC1`, the inhibition was -30.9% (inactive).

With `CCC1CO/C(=C(\C(=C(Cl)Cl)N2CCOCC2)[N+](=O)[O-])N1` (centres undefined), the inhibition is 4.94% (inactive).

Regarding `CCC(C)c1ccc(NC(=S)N2CCCC2)cc1` (centres undefined), the inhibition is 17.9% (inactive).

Take `COc1ccc(/C=C/C(=O)Nc2ccc(C)cc2)cc1S(=O)(=O)N1CCOCC1`: the inhibition was 18.3% (inactive).

With `S=C(NCc1cccnc1)Nc1ccc(Cl)cc1Cl`, the inhibition is 4.36% (inactive).

With `O=C(/C=C/Sc1ncn[nH]1)c1ccc(Cl)cc1`, the inhibition is 97.6% (active).

Consider `COc1ccc(-c2cc(C(=O)N(C)CC(=O)Nc3ccccc3Cl)c3ccccc3n2)cc1OC`, for which the inhibition is 54.1% (active).

Consider `O=C(CCN1C(=O)c2ccccc2C1=O)NNC(=O)c1ccc(Cl)cc1Cl`, for which the inhibition is -2.94% (inactive).

As to `CC(=N\NC(=O)c1cc(Br)ccc1O)/C(=N/O)C(=O)Nc1ccccc1`, the inhibition is 36.7% (inactive).

Regarding `Cc1nnc(N/N=C/C2CC=CCC2)[nH]c1=O` (centres undefined), the inhibition was 12.6% (inactive).

With `CCCCCCCNC(=O)C1(CC2CC(c3cccc(Br)c3)=NO2)CCN(C(=O)c2cc(OCC)c(OCC)c(OCC)c2)CC1` (centres undefined), the inhibition was 18.1% (inactive).

For `COc1ccccc1NS(=O)(=O)c1ccc(C(=O)N2CCN(c3ccccc3O)CC2)cc1`, the inhibition was 19.3% (inactive).

On to `COc1ccccc1NC(=O)c1cc(Cl)nc2ccccc12`, for which the inhibition was -6.72% (inactive).

Turning to `CC(C)[C@@H](C(=O)O)N(Cc1cccc(CN([C@H](C(=O)O)C(C)C)S(C)(=O)=O)c1)S(C)(=O)=O`, the inhibition was 9.86% (inactive).

With `Nc1nc(CC(=O)CSc2ccc(Cl)cc2)nc(Nc2ccc(F)cc2)n1`, the inhibition is 81% (active).

On to `Cc1c(NC(=O)CN(C)CC(=O)Nc2ccc(F)c(F)c2F)c(=O)n(-c2ccccc2)n1C`, for which the inhibition was 7.46% (inactive).

Consider `CCOCCn1c(-c2ccccc2)nc2ccccc21`, for which the inhibition was 21.2% (inactive).

`Nc1ccc(C(=O)N2CCN(S(=O)(=O)c3ccc(Cl)cc3)CC2)cc1[N+](=O)[O-]`: the inhibition is 18.3% (inactive).

As for `Cc1nn(CC(=O)NCCc2ccccc2)c(=O)c2cc3occc3n12`, the inhibition is 19% (inactive).

Consider `CCCCCNC(=O)c1cccnc1SCC(=O)Nc1ccccc1OC`, for which the inhibition was 1.51% (inactive).

`O=C1CSc2ccc(S(=O)(=O)NCc3ccccc3)cc2N1`: the inhibition was -3.1% (inactive).

Take `CC(C(=O)Nc1ccc(O)c(C(=O)O)c1)N1C(=O)/C(=C/c2cccs2)SC1=S` (centres undefined): the inhibition was 7.51% (inactive).

In the case of `COc1cc2c(cc1NC(=O)COC(=O)/C=C/c1ccccc1)oc1ccccc12`, the inhibition is 51.9% (active).

Take `Cc1ccc2c(Cl)c(C(=O)Nc3nn[nH]n3)sc2c1`: the inhibition is 16.7% (inactive).

In the case of `Cc1cc(C)nc(N/N=C/c2c(CO)cnc(C)c2O)n1`, the inhibition is 27.1% (inactive).

For `CCOC(=O)c1c(-c2ccc(-c3ccccc3)cc2)csc1NC(=O)CCC(=O)O`, the inhibition was 9.19% (inactive).

Take `O=C(c1ccc2c(c1)OCO2)N1CCOCC1`: the inhibition is 3.71% (inactive).

On to `CC1=CC(=C(C#N)c2nc3ccccc3s2)C=C(C)N1c1ccc(F)cc1F`, for which the inhibition is 12.5% (inactive).

For the compound `CC(C)(C)OC(=O)C[C@H]1C/C=C\C[C@@H](CC(=O)N[C@H](CO)Cc2ccccc2)C(=O)NC[C@@H](c2ccccc2)OC1=O`, the inhibition is 9.47% (inactive).

Turning to `COc1ccc(CC(=O)Nc2sc(Cc3ccccc3)c(C)c2C(N)=O)cc1`, the inhibition was -12.1% (inactive).

For `Cc1nc(NC(=O)c2cccc(Cl)c2)sc1-c1csc(Nc2cccc(Cl)c2)n1`, the inhibition was -2.75% (inactive).

Consider `O=C1N/C(=C/c2cccn2-c2ccccc2)C(=O)N1c1cccc(Cl)c1`, for which the inhibition was 53.8% (active).

Take `CC(C(=O)Nc1ccc(F)c(F)c1F)N1CCCCCC1` (centres undefined): the inhibition is 24.1% (inactive).

Take `CCn1cc(C(=O)N[C@@H](C)C(=O)NCCO)c(=O)c2cc3c(cc21)OCO3`: the inhibition was -4.24% (inactive).

Regarding `Cn1c(=O)n(Cc2ccco2)c(=N)c2c3c(sc21)CCCC3`, the inhibition was 15.6% (inactive).

As to `Cc1c(C(=O)N/N=C/c2ccccc2)[nH]c2c([N+](=O)[O-])cccc12`, the inhibition was 60% (active).

As for `CCOC(=O)c1c(C)oc2cc(Sc3ccccc3)c(O)c(O)c12`, the inhibition is 34.7% (inactive).

On to `COc1cc2[nH]c(=S)n(Cc3ccc(C)o3)c(=O)c2cc1OC`, for which the inhibition is 2.31% (inactive).

In the case of `COc1ccc(-c2nc3cc(C)ccn3c2NC2CCCCC2)cc1SC1CCCCC1`, the inhibition is 92.7% (active).

Turning to `CCOC(=O)c1ccc(NC(=O)c2c(NCc3ccccc3)[nH]c(=O)[nH]c2=O)cc1`, the inhibition was 73.2% (active).

With `O=C(Nc1ccc(OC(F)(F)F)cc1)c1ccc2c(c1)no[n+]2[O-]`, the inhibition was 19% (inactive).

Turning to `CS(=O)(=O)c1ccc2nc(NC(=O)c3ccc(Cl)nc3)sc2c1`, the inhibition is 20.5% (inactive).

For `O=C(CN1CCC(NC(=O)C2CC2)CC1)Nc1ccccc1[N+](=O)[O-]`, the inhibition is 15.4% (inactive).

Take `CCc1ccc(OCC(O)CN2CCN(CCO)CC2)cc1` (centres undefined): the inhibition is 19.2% (inactive).

Take `COCc1cc(C)nc(Nc2cc(C)ccc2C)c1C#N`: the inhibition is 17.9% (inactive).

In the case of `Cc1ccccc1NC(=O)Nc1ccccc1N1CCCCC1`, the inhibition is 2.88% (inactive).

For `O=C(c1ccccc1)N1N=C(c2ccccc2O)CC1c1ccc(Br)cc1` (centres undefined), the inhibition is 12% (inactive).

As for `COC(=O)NC1(C(F)(F)F)NC(=O)N(C2CCCCC2)C1=O` (centres undefined), the inhibition is -5.21% (inactive).

On to `CN(C)c1nc(Nc2ccc(Cl)c(Cl)c2)nc(N(C)C)n1`, for which the inhibition is -14.8% (inactive).

Regarding `CC1(C)C=Cc2c(ccc3c2OC[C@@H](c2ccc(O)cc2O)C3)O1`, the inhibition is -97.4% (inactive).

Turning to `COCC1CCCN(C(=O)c2ccc3oc(C(C)C)nc3c2)C1` (centres undefined), the inhibition was 28.6% (inactive).

In the case of `Cc1noc(C)c1-c1ccc2ncnc(NC(C)c3ccco3)c2c1` (centres undefined), the inhibition was 83.9% (active).

For `CCC(C)N1C(=O)S/C(=C/c2ccc(Sc3nc4ccccc4[nH]3)o2)C1=O` (centres undefined), the inhibition was 89.2% (active).

For the compound `Cc1ccc(C)c(N2CCN(C(=O)CCCn3c(=O)c4cccn4c4cccnc43)CC2)c1`, the inhibition is 1.5% (inactive).

As for `Cc1nnc2n1N=C(c1ccccc1)CS2`, the inhibition is 17.5% (inactive).

With `Cc1cccc(N2Cc3ccccc3C2=NC(=O)c2ccc(Cl)nc2)c1`, the inhibition is 1.07% (inactive).

On to `COc1cc2[nH]c(=S)n(Cc3ccc(F)cc3)c(=O)c2cc1OC`, for which the inhibition was 81.3% (active).

With `O=C(N/N=C/c1ccc([N+](=O)[O-])cc1)c1c[nH]c2ccccc12`, the inhibition is 12% (inactive).

For `Brc1ccc(C2CC(c3ccccc3)=Nc3ccccc3N2)cc1` (centres undefined), the inhibition was -130% (inactive).

On to `CCOc1ccc2c(c1)c(=O)c(S(=O)(=O)c1ccc(C)cc1)cn2CC`, for which the inhibition was 5.7% (inactive).

Turning to `Cc1ccc(NC(=O)C(=O)NCC2CCN(C(=O)c3cccc([N+](=O)[O-])c3)CC2)cc1`, the inhibition was -4.26% (inactive).

Turning to `Cc1ccoc1C(=O)Nc1cccc(Oc2ccccc2)c1`, the inhibition was -66.5% (inactive).

Consider `COc1ccc2nc(Nc3nc4ccc(NC(C)=O)cc4s3)sc2c1`, for which the inhibition is 79.7% (active).

For the compound `N#Cc1cccc(NC(=O)COC(=O)c2ccccc2C(=O)c2ccc(Cl)c([N+](=O)[O-])c2)c1`, the inhibition is 98.1% (active).

On to `COc1cccc(-c2cccc(NC(=O)C3CCN(C4CCC4)CC3)c2)c1`, for which the inhibition was -1.08% (inactive).

Consider `COc1ccccc1OCCCC(=O)Nc1ccc2c(c1)OCCO2`, for which the inhibition is 6.28% (inactive).

Take `COc1ccc2sc(N(CCCN(C)C)C(=O)c3ccc(S(=O)(=O)N(C)C4CCCCC4)cc3)nc2c1`: the inhibition is 19.3% (inactive).

On to `OCCNc1nc(Nc2ccc(Cl)c(Cl)c2)nc2ccccc12`, for which the inhibition is 80.6% (active).

On to `CC(C)c1nc(CNC(=O)CC2C(=O)NCCN2Cc2ccoc2)cs1` (centres undefined), for which the inhibition is 17% (inactive).

`Cc1cccc(C(=O)Nc2ccc(Oc3cnccn3)cc2)c1`: the inhibition was -15.7% (inactive).

As to `CC(=O)Oc1ccc(-c2nc3c(C)cccc3c(=O)o2)cc1`, the inhibition is 15.5% (inactive).

On to `Cc1ccc(-n2c(=O)cc(N3CCN(Cc4ccccc4)CC3)[nH]c2=O)cc1`, for which the inhibition was 27.6% (inactive).

On to `C=CCn1c(C)cc(C(=O)CN2C(=O)c3ccccc3C2=O)c1C`, for which the inhibition was 68% (active).

Turning to `COc1ccc(CCNC(=O)CSc2nc(C)nc3c2oc2ccccc23)cc1OC`, the inhibition was -0.689% (inactive).

Regarding `CCOC(=O)CC1C(=O)NCCN1c1nc2c(C)cccn2c(=O)c1/C=C1\SC(=S)N(C(C)CC)C1=O` (centres undefined), the inhibition was 59% (active).

Take `O=C(Nc1ccccn1)C1CCN(S(=O)(=O)c2ccccc2)CC1`: the inhibition is -12.4% (inactive).

Consider `CN(C)c1ccc(-n2cccc2/C=N/n2cnnc2)cc1`, for which the inhibition was 18.3% (inactive).

On to `Cc1ccc(C(=O)N/C(=C/c2ccc(-c3cccc([N+](=O)[O-])c3)o2)C(=O)NCCCN(C)C)cc1`, for which the inhibition is 78.3% (active).

As for `CCOc1ccc(NC(=O)CSc2nncn2C)cc1`, the inhibition is 6.1% (inactive).

With `COc1ccc(Cl)cc1NC(=O)NC(C)C(C)(C)C` (centres undefined), the inhibition is -21.5% (inactive).

As for `COc1ccc(CNc2nnnn2C)cc1`, the inhibition is -2.21% (inactive).

As for `COc1ccc(-c2[nH]ncc2CN(C)Cc2c(C)n[nH]c2C)c(OC)c1`, the inhibition was 15.3% (inactive).

For the compound `Cc1n[nH]c(=O)c2c(NC(=O)COC(=O)c3ncc(Cl)c(Cl)c3Cl)oc(C)c12`, the inhibition is 8.36% (inactive).
